40 molecules from PubChem BioAssay (EPA / NIEHS) can be followed below.

Each structure is given as a SMILES string. Results filed as inconclusive are left out. Active and inactive are the calls of the source. How the source made its calls: active means hit-call score of the fitted dose curve at least 0.9, where 1 is the maximum; inconclusive means response in the unintended direction; inactive means score below 0.9.

As a reminder, the AC50 is the concentration at which the activity in the assay is half-maximal.

human RAR-related Orphan Receptor gamma (RORg), RORC (gene 6097), sequence (P51449 whole entry, looked up): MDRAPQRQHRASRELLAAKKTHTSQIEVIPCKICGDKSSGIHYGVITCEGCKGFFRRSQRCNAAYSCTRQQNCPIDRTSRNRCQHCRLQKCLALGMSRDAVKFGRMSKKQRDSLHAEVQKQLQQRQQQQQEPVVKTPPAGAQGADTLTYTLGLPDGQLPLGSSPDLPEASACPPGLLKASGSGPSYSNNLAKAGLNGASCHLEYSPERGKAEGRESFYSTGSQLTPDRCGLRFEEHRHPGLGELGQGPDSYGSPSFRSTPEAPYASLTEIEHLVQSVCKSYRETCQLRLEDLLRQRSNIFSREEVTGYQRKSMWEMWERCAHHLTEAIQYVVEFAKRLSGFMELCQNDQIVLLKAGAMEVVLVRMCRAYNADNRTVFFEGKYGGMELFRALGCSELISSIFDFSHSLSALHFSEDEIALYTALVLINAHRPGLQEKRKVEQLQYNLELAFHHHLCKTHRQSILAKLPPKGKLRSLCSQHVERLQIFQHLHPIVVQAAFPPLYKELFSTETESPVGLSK

The target in this experiment is human RAR-related Orphan Receptor gamma (RORg), RORC (gene 6097) (UniProt P51449). The experiment is described as follows: ATG_RORg_TRANS: Attagene TRANS-FACTORIAL HepG2 Assay for human RAR-related Orphan Receptor gamma (RORg) (AID 2283011).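 On AC50: potency for induction of reporter transcripts above DMSO so activators.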 The method, then:
ATG_TRANS is a cell-based, multiplexed-readout assay that uses HepG2, a human liver cell line, with measurements taken at 24 hours after chemical dosing in a 24-well plate.ATG_RORg_TRANS is one of 30 assay component(s) measured or calculated from the ATG_TRANS assay. It is designed to make measurements of mRNA induction, a form of inducible reporter, as detected with fluorescence intensity signals by Reverse transcription polymerase chain reaction (RT-PCR) and Capillary electrophoresis technology.Data from the assay component ATG_RORg_TRANS was analyzed into 1 assay endpoint. This assay endpoint, ATG_RORg_TRANS, was analyzed in the positive analysis fitting direction relative to DMSO as the negative control and baseline of activity. Using a type of inducible reporter, measures of mRNA for gain-of-signal activity can be used to understand the reporter gene at the transcription factor-level as they relate to the gene RORC. Furthermore, this assay endpoint can be referred to as a primary readout, because this assay has produced multiple assay endpoints where this one serves a reporter gene function. To generalize the intended target to other relatable targets, this assay endpoint is annotated to the nuclear receptor intended target family, where the subfamily is orphan.
Human liver HepG2 cells are transiently transfected with multiple reporter transcription units (MRTUs) in 6-well plates using FuGene 6 reagent (Roche; 3 ml FuGene/1 mg DNA). The MRTU constructs are regulated by a cis-regulating element (promoter). […] A major difference between the CIS and TRANS system is that in CIS activities of endogenous TFs are measured, whereas the TRANS assay evaluates changes in activities of exogenous, chimeric NR-Gal4 proteins. […] At the end of 24 hour incubation, total RNA was isolated using TriZol reagent (Invitrogen). The isolated RNA is then reverse-transcribed using oligo(dT) primer and Mo-MLV reverse transcriptase (Invitrogen) with DNAse I (Ambion) treatment for 30 min. The one-tenth of the produced cDNA was amplified by PCR using Taq DNA polymerase (Invitrogen) and two reporter sequence-specific primers. The PCR products were fluorescently labeled by primer extension with 6-arboxyfluorescein (6-FAM) 5'-labeled reporter sequence-specific primer (2 min at 95 C, 20 s at 68 C and 10 min at 72 C) and these products were digested with 5U of HpaI (New England Biolabs) for 2h at 37 C. The fragments were purified using Qiaquick PCR columns (Qiagen), analyzed on an ABI 3130xL genetic analyzer (Applied Biosystems) with peak positions identified by using a set of X-rhodamine (ROX)-labeled MapMarker1000 molecular weight standards (BioVentures). The raw capillary electrophoresis data was processed using Attagraph software (Attagene).
As to `CCC(=O)c1ccc(Cl)cc1`, the call was inactive.
Same read-out and setting: for `Nc1ccc(Cl)c(Cl)c1` the value was “inactive”; for `CC(O)CN(CC(C)O)CC(C)O` (stereo not given), “inactive”.
Still for that read-out and setting: for `O=c1[nH]c(Cl)c(Cl)cc1Cl` the value was “inactive”; for `CCC[N+](=O)[O-]`, “inactive”.
The same measure, in the same setting: for `CC=Cc1ccc2c(c1)OCO2` the value was “inactive”.
For the molecule `O=C(O)C(Br)Br`, the molecule was called inactive.
Still for that read-out and setting: for `ClCCCCCCCl` the value was “inactive”; for `C[N+](C)(C)CC(=O)[O-]`, “inactive”; for `CC(C)CCCCCCCOC(=O)c1ccccc1C(=O)OCCCCCCCC(C)C`, “inactive”.
Still for that read-out and setting: for `O=c1c2ccccc2c(=O)c2c1cc(Cl)c1[nH]c3c([nH]c12)c(Cl)cc1c(=O)c2ccccc2c(=O)c13` the value was “inactive”; for `Nc1ccccc1C(=O)OCCc1ccccc1`, “inactive”.
Still for that read-out and setting: for `[Cl][Sb]([Cl])[Cl]` the value was “inactive”; for `CN(C)CCC#N`, “inactive”; for `Oc1ccc(Cl)cc1`, “inactive”.
Take `[CH3][Sn]([Cl])([Cl])[Cl]`: the outcome was inactive.
The same measure, in the same setting: for `O=[N+]([O-])C=Cc1ccccc1` the value was “inactive”; for `C[N+](C)(C)CC(=O)O`, “inactive”.
On to `C#CC1(O)CCCCC1`, for which the outcome was inactive.
On to `CC(=O)C=Cc1ccccc1`, for which the outcome was inactive.
On the same count and under the same terms, for `Cc1ccccc1CCl` the value was “inactive”.
The same measure, in the same setting: for `N#CCCCl` the value was “inactive”.
On the same count and under the same terms, for `CCC1CCC(=O)O1` (stereo not given) the value was “inactive”.
Regarding `CCCCOC(=O)CCC(=O)OCCCC`, the molecule was called inactive.
In the case of `O=C(CCl)c1ccccc1`, the concentration at half-maximal activity (AC50) is 62 µM (active).
For `CCC(C)c1cc(C(C)(C)C)cc(-n2nc3ccccc3n2)c1O` (stereo not given), the result was inactive.
Regarding `Cl/C=C\CCl`, the call was inactive.
The same measure, in the same setting: for `c1ccc2c(c1)CCCC2` the value was “inactive”; for `O=C(O)CCl`, “inactive”.
On the same count and under the same terms, for `C=CC(=O)OCC(CC)CCCC` (stereo not given) the value was “inactive”.
Consider `C=C(Cl)CCl`, for which the molecule was classed as inactive.
In the case of `CC(C)(C)C(=O)CCl`, the AC50 was 134 µM (active).
Regarding `C[C@]12CC[C@H](O)C[C@H]1CC[C@@H]1[C@@H]2C[C@@H](O)[C@]2(C)[C@@H](C3=CC(=O)OC3)CC[C@]12O`, the molecule was classed as inactive.
As for `O=[N+]([O-])c1cc(C(F)(F)F)c(Cl)c([N+](=O)[O-])c1Cl`, the AC50 is 7.97 µM (active).
With `CN(C)C(=O)C(c1ccccc1)c1ccccc1`, the result was inactive.
The same measure, in the same setting: for `CCC(Br)(CC)C(=O)NC(N)=O` the value was “inactive”; for `ClCC(Cl)Cl`, “inactive”; for `CCCOC(=O)c1ccccc1C(=O)OCCC`, “inactive”.
On the same count and under the same terms, for `CCCCCCCCCCCCCCCC[N+](C)(C)C` the value was “inactive”; for `CCNCC`, “inactive”.
